From PubChem BioAssay (Tox21) come the findings set out here.

Molecules are shown by their SMILES. Values joined by “and” are separate entries in the source; they are usually repeats but may differ in a detail not shown here. Equal values may be shown once. A number with no mark means an inactive call. Inconclusive results are not listed. Active and inactive are the calls of the source. The call rests on the fitted dose curve; in most records, active means well fitted curve in the direction sought with a large enough effect in the repeat runs; inconclusive means weak or mixed curves; inactive means no such curve, though single readings can be large; an effect the other way counts as inactive or inconclusive.

Experiment [1] is described as follows: qHTS RealTime-Glo MT Cell Viability Assay in HEK293 cells - 40 hour (AID 1224874). Further: nearly all actives have a fitted effect of over 50% in size. Further: potency means the concentration at half of the fitted maximal effect. Particulars: RealTime-Glo luminescence; max response: active compounds read low. The essentials:
(§1)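 Measured as luminescence from the same continuously cultured HEK293 wells at successive time points (0, 8, 16, 24, 32, 40 h) after compound addition. Reagent present from seeding; dosing at 5 h; incubation 37 C.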
In general terms: Quantitative high-throughput screening tests each substance at several concentrations.

The nature of experiment [2]: qHTS RealTime-Glo MT Cell Viability Assay in HEK293 cells - 0 hour (AID 1224880). Further: top concentration of the series differs between compounds; nearly all actives have a fitted effect of over 45% in size. The essentials: as §1
A short description of experiment [3]: A CellTox Green Cytotoxicity Assay to monitor cytotoxicity in HEK293 cells - 32 hour (AID 1224881). Further: nearly all actives have a fitted effect of over 40% in size. Further: potency means the concentration at half of the fitted maximal effect. The method, boiled down:
(§2)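 Homogeneous no-lysis format: HEK293 cell suspension mixed with CellTox Green reagent, seeded, incubated 5 h at 37 C/5% CO2, then dosed by pintool with compound in DMSO.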

Experiment [4] can be described thus: A CellTox Green Cytotoxicity Assay to monitor cytotoxicity in HepG2 cells - 0 hour (AID 1224882). Further: nearly all actives have a fitted effect of over 35% in size. The method, boiled down: (§3)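 Fluorescent DNA-binding dye, 600 HepG2 cells/well, 5 h preincubation then compound in DMSO; same plates read at 0–40 h, 37 C.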
The nature of experiment [5]: A CellTox Green Cytotoxicity Assay to monitor cytotoxicity in HEK293 cells - 8 hour (AID 1224884). Further: nearly all actives have a fitted effect of over 35% in size. The essentials: as §2
Experiment [6] is described as follows: qHTS RealTime-Glo MT Cell Viability Assay in HEK293 cells - 24 hour (AID 1224886). Further: nearly all actives have a fitted effect of over 50% in size. Further: potency means the concentration at half of the fitted maximal effect. The essentials: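 Nonlytic real-time viability readout: viable cells convert prosubstrate to NanoLuc substrate, giving luminescence proportional to live cell number. HEK293, 600 cells/well, compound added after 5 h, continuous culture at 37 C.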
Experiment [7] is described as follows: qHTS RealTime-Glo MT Cell Viability Assay in HEK293 cells - 8 hour (AID 1224887). Further: nearly all actives have a fitted effect of over 50% in size. Further: potency means the concentration at half of the fitted maximal effect. The method, boiled down: as §1
The nature of experiment [8]: A CellTox Green Cytotoxicity Assay to monitor cytotoxicity in HEK293 cells - 16 hour (AID 1224888). Further: nearly all actives have a fitted effect of over 35% in size. Further: potency means the concentration at half of the fitted maximal effect. The essentials:
as §2

Experiment [9] is described as follows: qHTS RealTime-Glo MT Cell Viability Assay in HepG2 cells - 0 hour (AID 1224889). Further: nearly all actives have a fitted effect of over 50% in size. The essentials:
(§4)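 Luminescence read-out: viable HepG2 cells reduce a prosubstrate to a NanoLuc substrate, giving a signal proportional to live cell number. Reads taken at 0, 8, 16, 24, 32 and 40 h of compound exposure at 37 C.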

A short description of experiment [10]: A CellTox Green Cytotoxicity Assay to monitor cytotoxicity in HepG2 cells - 8 hour (AID 1224890). Further: nearly all actives have a fitted effect of over 45% in size. Further: potency means the concentration at half of the fitted maximal effect. The method, boiled down:
as §3

The nature of experiment [11]: qHTS assay to identify small molecule antagonists of the estrogen receptor alpha (ER-alpha) signaling pathway using the BG1 cell line in the presence of 0.1 nM 17-beta-estradiol - cell viability counter screen (AID 1259241). Further: nearly all actives have a fitted effect of over 40% in size. The essentials:
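Cells were plated and left 24 hr, compounds in DMSO were pinned in, 17beta-estradiol was added to 0.1 nM final, and after 22 hr CellTiter-Fluor reagent was added for 30 min before fluorescence was read.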

Experiment [12] is described as follows: qHTS assay to identify small molecule antagonists of the androgen receptor (AR) signaling pathway using the MDA cell line in the presence of 0.5 nM R1881 - cell viability counter screen (AID 1259242). Further: nearly all actives have a fitted effect of over 45% in size. Further: potency means the concentration at half of the fitted maximal effect. The essentials:
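Human breast carcinoma MDA-kb2 cells, cultured without CO2, receive compounds alongside 0.5 nM (final) R1881 agonist. After 16 hr at 37C, viability is taken as live-cell protease signal.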

A short description of experiment [13]: A CellTox Green Cytotoxicity Assay to monitor cytotoxicity in HEK293 cells - 24 hour (AID 1224875). Further: nearly all actives have a fitted effect of over 45% in size. Further: potency means the concentration at half of the fitted maximal effect. The method, boiled down:
as §2

Experiment [14] can be described thus: A CellTox Green Cytotoxicity Assay to monitor cytotoxicity in HepG2 cells - 24 hour (AID 1224878). Further: nearly all actives have a fitted effect of over 45% in size. Further: potency means the concentration at half of the fitted maximal effect. The essentials:
as §3

Experiment [15] can be described thus: A CellTox Green Cytotoxicity Assay to monitor cytotoxicity in HepG2 cells - 40 hour (AID 1224879). Further: nearly all actives have a fitted effect of over 40% in size. Further: potency means the concentration at half of the fitted maximal effect. The essentials: as §3
Experiment [16] can be described thus: A CellTox Green Cytotoxicity Assay to monitor cytotoxicity in HepG2 cells - 32 hour (AID 1224883). Further: nearly all actives have a fitted effect of over 50% in size. Further: potency means the concentration at half of the fitted maximal effect. The method, boiled down:
as §3

The nature of experiment [17]: qHTS RealTime-Glo MT Cell Viability Assay in HepG2 cells - 32 hour (AID 1224877). Further: nearly all actives have a fitted effect of over 55% in size. Further: potency means the concentration at half of the fitted maximal effect. The essentials:
as §4

Experiment [18] in a line: qHTS RealTime-Glo MT Cell Viability Assay in HepG2 cells - 16 hour (AID 1224885). Further: nearly all actives have a fitted effect of over 50% in size. Further: potency means the concentration at half of the fitted maximal effect. The essentials: as §4
Experiment [19] is described as follows: A CellTox Green Cytotoxicity Assay to monitor cytotoxicity in HepG2 cells - 16 hour (AID 1224876). Further: nearly all actives have a fitted effect of over 45% in size. Further: potency means the concentration at half of the fitted maximal effect. The method, boiled down: as §3
On the % scale 0 is the no-effect control and ±100 the full control effect.

Regarding `CCCCCCOc1ccc(O)cc1`, the Potency was 0.0776 µM (active) in experiment [1]; 19.5 µM (active) in experiment [3]; 0.0617 µM (active) in experiment [6]; 0.0617 µM (active) in [7]; 24.5 µM (active) in experiment [10]. Besides, the Potency result in experiment [2], in [4], in [5], in experiment [8], in [9] and in experiment [11] was “inactive” each time. Also, the Potency result in experiment [12] is “inactive”.

For the molecule `CCCCCCOc1cc(C)c(O)c(C)c1C`, the Potency in [1] was 19.7 µM (active); in experiment [13], 44.2 µM (active); in experiment [14], 24.8 µM (active); in experiment [15], 24.8 µM (active); in [3] it was 44.2 µM (active); in experiment [16] it was 24.8 µM (active). Besides, the Potency in experiment [6] is 15.7 µM (active); in experiment [7] it was 14 µM (active); in experiment [8], 44.2 µM (active); in experiment [10], 35.1 µM (active). Further, the Potency entry in experiment [2], in experiment [4], in [9], in experiment [11] and in experiment [12] was “inactive” throughout.

As to `COc1ccc2sc(C(=O)Nc3nnn[nH]3)c(OC(C)C)c2c1`, the Potency result in [13], in [17], in [14], in [15], in experiment [2] and in experiment [3] was “inactive” throughout. Moreover, the Potency entry in experiment [4], in experiment [16], in experiment [5], in [18], in [7] and in experiment [8] was “inactive” throughout. For the same molecule, the Potency result in experiment [9], in [10], in experiment [11] and in experiment [12] was “inactive” throughout.

As for `CC(C)c1cccc(C(C)C)c1N1C(=O)c2ccc(O)cc2C1=O`, the Potency in experiment [17] is 43.6 µM (active); in [15], 24.5 µM (active); in experiment [16], 24.5 µM (active); in [18], 49 µM (active); in [10], 38.9 µM (active). Also, the Potency entry in experiment [2], in experiment [4], in [5], in [7], in experiment [8] and in experiment [9] was “inactive” throughout. The Potency entry in experiment [11] and in experiment [12] was “inactive” throughout.

As for `CCOC(=O)N1CCC(=C2c3ccc(Cl)cc3CCc3cccnc32)CC1`, the Potency in [1] is 19.5 µM (active) and 16.9 µM (active); in experiment [15], 54.9 µM (active); in experiment [6], 21.9 µM (active) and 16.9 µM (active); in experiment [7] it was 21.9 µM (active). Also, the Potency entry in experiment [13], in [17], in experiment [2], in experiment [3], in experiment [4] and in experiment [8] was “inactive” throughout. In addition, the Potency result in [9], in experiment [10], in experiment [11] and in experiment [12] was “inactive” each time.

`C=C1C(C)(C)[C@@]2(Cl)C(Cl)[C@]1(Cl)C(Cl)(Cl)C2(Cl)Cl` (some centres undefined): the Potency result in [19], in experiment [2], in [4], in experiment [9], in experiment [10] and in experiment [11] was “inactive” in each case. Further, the Potency entry in experiment [12] is “inactive”. The Potency is 48.1 µM (active) in experiment [14], 53.9 µM (active) in experiment [15], 53.9 µM (active) in [16] and 53.9 µM (active) in experiment [7].

Regarding `CC1(C)COCN1`, the max response in experiment [1] was -0.12%. Besides, the Potency result in [19], in experiment [17], in [14], in experiment [15], in experiment [2] and in experiment [4] was “inactive” throughout. Also, the Potency result in experiment [16], in experiment [5], in experiment [18], in experiment [6], in experiment [7] and in experiment [9] was “inactive” throughout. The Potency entry in experiment [10], in experiment [11] and in experiment [12] was “inactive” in each case.

In the case of `CCCSS/C(CCO)=C(\C)N(C=O)Cc1cnc(C)nc1N`, the Potency entry in experiment [13], in experiment [19], in [14], in experiment [2], in experiment [3] and in [4] was “inactive” each time. The Potency entry in experiment [5], in experiment [18], in [7], in experiment [8], in experiment [9] and in experiment [10] was “inactive” throughout. In addition, the Potency entry in experiment [11] and in experiment [12] was “inactive” in each case.

Regarding `CN(C)CCCN1c2ccccc2Sc2ccc(C(F)(F)F)cc21`, the Potency in experiment [1] is 23.9 µM (active); in experiment [14], 23.9 µM (active); in experiment [15], 23.9 µM (active); in experiment [3], 23.9 µM (active); in [16], 23.9 µM (active); in [6], 21.3 µM (active). Besides, the Potency in experiment [7] was 21.3 µM (active). Moreover, the Potency result in experiment [4], in [5], in experiment [8] and in [11] was “inactive” each time.

In the case of `CCC(C)(C)c1cc(O)c(C(C)(C)CC)cc1O`, the Potency is 34.7 µM (active) in experiment [1]; 49 µM (active) in [15]; 49 µM (active) in experiment [16]; 21.9 µM (active) in experiment [6]; 21.9 µM (active) in [7]. Besides, the Potency entry in [19], in experiment [2], in experiment [4], in experiment [5], in [9] and in [10] was “inactive” in each case. Further, the Potency entry in experiment [11] is “inactive”.

Consider `CC(C(O)c1ccccc1)N(C)CCOC(c1ccccc1)c1ccccc1` (centres undefined), for which the Potency in [1] was 23.9 µM (active); in [19], 23.9 µM (active); in experiment [15] it was 26.8 µM (active); in experiment [3] it was 26.8 µM (active); in experiment [16], 26.8 µM (active); in experiment [6], 21.3 µM (active). The Potency in [12] is 29.8 µM (active). Moreover, the Potency entry in [2], in experiment [4], in experiment [5] and in experiment [11] was “inactive” each time.

Take `S=P(N1CC1)(N1CC1)N1CC1`: the Potency result in experiment [13], in experiment [19], in [17], in experiment [14], in experiment [15] and in [2] was “inactive” throughout. The Potency entry in experiment [3], in experiment [4], in experiment [16], in experiment [18], in experiment [7] and in experiment [8] was “inactive” in each case. In addition, the Potency result in experiment [9], in experiment [10], in experiment [11] and in experiment [12] was “inactive” each time.

For the molecule `CN(C)CCOC(c1ccccc1)c1ccccc1` (tested in a mixture with another compound), the Potency entry in experiment [13], in experiment [19], in [17], in experiment [14], in experiment [15] and in experiment [2] was “inactive” each time. The Potency entry in [3], in experiment [4], in [16], in [5], in [18] and in [6] was “inactive” in each case. Moreover, the Potency result in experiment [7], in experiment [8], in experiment [9] and in [12] was “inactive” throughout.

Take `Clc1ccc(C(Cn2ccnc2)OCc2ccsc2Cl)c(Cl)c1` (centres undefined): the Potency in experiment [1] was 16.9 µM (active); in experiment [14], 21.3 µM (active); in [15], 23.9 µM (active); in [16] it was 23.9 µM (active); in experiment [6], 15.1 µM (active). In addition, the Potency entry in experiment [13], in experiment [2], in experiment [4], in experiment [5], in experiment [8] and in experiment [9] was “inactive” throughout. The Potency result in [10], in [11] and in [12] was “inactive” throughout.

In the case of `NC1(c2ccc(-c3nc4ccn5c(=O)[nH]nc5c4cc3-c3ccccc3)cc2)CCC1`, the Potency is 1.07 µM (active) in experiment [1]; 26.8 µM (active) in experiment [15]; 26.8 µM (active) in experiment [16]; 23.9 µM (active) in [18]; 3.01 µM (active) in experiment [6]; 10.7 µM (active) in experiment [7]. Besides, in experiment [12], the Potency was 33.5 µM (active). Besides, the Potency result in [2], in experiment [4], in experiment [9] and in experiment [10] was “inactive” in each case.

Turning to `Cc1c(C)n(Cc2ccccc2)c2ccc(C(=O)OCCN(C)C)cc12`, the Potency in experiment [19], in experiment [17], in experiment [14], in experiment [15] and in [16] was 23.9 µM (active) in each case. The Potency result in experiment [2], in experiment [4], in experiment [5], in experiment [7], in experiment [8] and in [9] was “inactive” in each case. In addition, the Potency result in experiment [11] was “inactive”.
